Assay outcomes as filed in PubChem BioAssay.
Most compounds without a hit are left out; they make up all but 2.2% or so of the library.
MEX-5 binding = MEX-5 zinc finger RNA-binding disruptors – biochemical, C. elegans, fluorescence polarization, MLPCN library, primary screen; Zinc finger protein mex-5 (Caenorhabditis elegans), Q9XUB2; MEX-5/FITC-TCR2 RNA binding; hits give low values; activity score (negative = inhibition of binding), % at 10 µM; 300,000 compounds, 0.38% hits; AID 1832, 2009;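 active means inhibition past about -25% in most replicates, and total fluorescence under double the plate's negative control median, limit read from the data; inconclusive means replicates evenly split on the limit, or fluorescence at least double controls; inactive means too little inhibition in most replicates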
m5-HT2A agonist = mouse Htr2a agonists via beta-arrestin recruitment, primary screen, cell-based, luminescence; 5-hydroxytryptamine receptor 2A (Mus musculus), P35363; CHO-K1 mHTR2A beta-arrestin complementation; percent of 30 µM serotonin response; activation, % at 7.6 µM; 360,000 compounds, 0.66% hits; AID 624169, 2012;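 active means activation above a run cutoff, the mean activation of all tested compounds plus 3 SD, cut at about 14% in these data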
Granule exo inh = LAMP-1 surface exposure blockers, TALL-104 cells – cell-based, flow cytometry, MLPCN library, primary screen | TALL-104 LAMP-1 surface exposure; cells stimulated with thapsigargin and PMA | inhibition, % at 10 µM | 360,000 compounds, 0.66% hits | AID 651702, 2012;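 active means inhibition above about 55%, limit read from the data; inconclusive means no clear call, values can overlap the other calls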
V-ATPase pH = regulators of yeast V-ATPase proton pumping, primary screen, pHLuorin cytosolic pH fluorescence; S. cerevisiae; response, % at 10 µM; 350,000 compounds, 0.37% hits; AID 504577, 2011; in the data active means response mostly above about 7.3%, no sharp cut-off; inactive means mostly below about 5.4%; further: actives read high
VLA-4 inh = inhibition in human VLA-4 binding assay, primary screen, VLA-4 allosteric modulator project, MLPCN library, flow cytometry, VLA-4 expressing cells; inhibition, % (about 7 µM as worked out from the volumes in the protocol); ligand binding flow cytometry; AID 2557, 2010; 330,000 compounds, 0.2% hits; Integrin alpha-4 (Homo sapiens), P13612; in the data active means inhibition above about 50%
GASC-1 inh = inhibitors of GASC-1 histone demethylase, primary screen, biochemical, fluorescence, DELFIA europium | 330,000 compounds, 0.069% hits | inhibition, % at 2.35 µM | AID 2099, 2009 | GST-JMJD2C(1-420) H3K9me3 demethylation | Lysine-specific demethylase 4C (Homo sapiens), Q9H3R0;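 active means more than half of a compound's replicate wells show inhibition beyond 50%, single wells judged on their own value; inconclusive means some, but no more than half, of replicates pass 50% inhibition; inactive means no replicate passes 50% inhibition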;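 further: signal counts dimethyl H3K9 product captured on neutravidin plate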
Target sequence (Q9H3R0 1-420 limits assumed): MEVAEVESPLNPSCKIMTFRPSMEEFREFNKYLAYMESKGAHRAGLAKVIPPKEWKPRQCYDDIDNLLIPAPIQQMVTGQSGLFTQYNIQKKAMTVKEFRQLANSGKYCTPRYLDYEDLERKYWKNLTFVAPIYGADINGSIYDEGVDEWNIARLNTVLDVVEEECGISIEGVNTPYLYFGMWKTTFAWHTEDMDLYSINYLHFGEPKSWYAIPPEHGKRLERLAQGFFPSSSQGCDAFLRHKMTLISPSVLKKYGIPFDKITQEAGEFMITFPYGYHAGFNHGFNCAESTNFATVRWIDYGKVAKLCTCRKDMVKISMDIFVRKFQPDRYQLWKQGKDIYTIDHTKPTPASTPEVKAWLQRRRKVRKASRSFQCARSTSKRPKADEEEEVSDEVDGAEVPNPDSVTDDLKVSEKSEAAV
MOR ag counter = OPRM1 agonists via beta-arrestin recruitment, confirmation, counter-screen for mouse HTR2A agonist project, cell-based, luminescence, single concentration; U2OS OPRM1 beta-arrestin PathHunter; DMSO 0%, DAMGO 9.3 µM 100%; shares compounds with m5-HT2A agonist; 2,300 compounds, 5.3% hits; activation, % at 9.3 µM;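 active means mean activation above the mean of DMSO-only wells plus 3 SD, cut at about 0.5% in these data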
m5-HT2A ag conf = mouse HTR2A agonists, beta-arrestin recruitment, confirmation, cell-based, luminescence, CHO-K1 PathHunter, triplicate; shares compounds with m5-HT2A agonist; DMSO 0%, 30 µM serotonin 100%; activation, % at 7.6 µM; 2,300 compounds, 19% hits;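 active means mean activation across triplicates above the hit threshold derived in the original primary screen, cut at about 15% in these data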
Each line names hits and unclear results; the compound was inactive in the other large screens (follow-up assays come after a bar, where shown).

CCc1nnc(NC(=O)CCC(=O)N2CCN(Cc3ccccc3)CC2)s1	m5-HT2A agonist 16 | MOR ag counter inactive | m5-HT2A ag conf inactive
O=C(Cn1c(=O)oc2cc(S(=O)(=O)N3CCCCCC3)ccc21)NC1CCCCCCC1	none
CC(C)CC(=O)Nc1ccc(C(=O)COC(=O)CN2C(=O)NC3(CCCCC3C)C2=O)cc1 (stereo not given)	m5-HT2A agonist 18.2 (no result: MEX-5 binding, VLA-4 inh, GASC-1 inh) | MOR ag counter inactive | m5-HT2A ag conf inactive
CCOC(=O)C1=C(CC)Nc2ccccc2N/C1=N\S(=O)(=O)c1cccc(C(C)=O)c1	m5-HT2A agonist 20 (no result: MEX-5 binding) | MOR ag counter inactive | m5-HT2A ag conf inactive
COCCNc1nc(-c2cc(-c3ccc(Cl)cc3)on2)cc(C(C)C)n1	m5-HT2A agonist 16 | MOR ag counter inactive | m5-HT2A ag conf inactive
COC(=O)c1ccccc1N(C)S(=O)(=O)c1cc2c3c(c1)CCC(=O)N3CCC2	none
O=C1NC(=S)N/C1=C/c1cc2c(cc1[N+](=O)[O-])OCO2	none
CC1(C(=O)NCC2CC2)Cc2c(-c3cccc(C(N)=O)c3)ccnc2O1 (stereo not given)	m5-HT2A agonist 14.4 (no result: MEX-5 binding, V-ATPase pH, VLA-4 inh, GASC-1 inh) | MOR ag counter inactive | m5-HT2A ag conf inactive
COc1ccccc1C1CC(=O)NC(C)=C1C(=O)OC(C)C (stereo not given)	none
CC[C@@]1(c2ccccc2OC)ON(c2ccccc2C(F)(F)F)C1=O	none (no result: MEX-5 binding)
CSCCC(c1nc2ccccc2[nH]1)n1c(-c2cc(C(F)(F)F)cc(C(F)(F)F)c2)nc2ccccc21 (stereo not given)	m5-HT2A agonist 19 (no result: MEX-5 binding, V-ATPase pH, VLA-4 inh, GASC-1 inh) | MOR ag counter 0.8 | m5-HT2A ag conf inactive
CCCCCCn1cc(CN2CC(N3CCCCC3)CS2(=O)=O)nn1 (stereo not given)	m5-HT2A agonist 15.6 (no result: MEX-5 binding, V-ATPase pH, VLA-4 inh, GASC-1 inh) | MOR ag counter inactive | m5-HT2A ag conf inactive
CC1CC(C)CN(C(=O)C(C)N2CCN(S(=O)(=O)c3ccc(C(F)(F)F)cc3)CC2)C1 (stereo not given)	none (no result: MEX-5 binding, VLA-4 inh, GASC-1 inh)
[O-][n+]1c2ccccc2c2n1CCCN=C2c1ccc(Cl)cc1	none
O=S(=O)(c1ccccc1F)N1CCN(Cc2cc3c(cc2Br)OCCO3)CC1	none (no result: MEX-5 binding)
CCOc1ccccc1CN1CCNC(=O)C1CC(=O)NCCN1CCOC1=O (stereo not given)	m5-HT2A agonist 15.0 | MOR ag counter inactive | m5-HT2A ag conf inactive
Cc1cccc(C)c1OCc1cc(C(=O)N2CCCC2c2nonc2C)no1 (stereo not given)	m5-HT2A agonist 14.4 | MOR ag counter inactive | m5-HT2A ag conf inactive
O=S(=O)(Nc1cccc(S(=O)(=O)N2CCOCC2)c1)c1cccs1	none
COc1ccccc1CCNC(=O)Cn1c(=O)oc2ccccc21	none
CC(=O)N(C(C)=O)c1ccc2nc(C)[nH]c(=O)c2c1	none
C/C(=N\Nc1nc2ccccc2s1)c1cccs1	none
CC(COc1ccccc1)N1CCC(CO)(Cc2ccccc2)CC1 (stereo not given)	m5-HT2A agonist 29 | MOR ag counter inactive | m5-HT2A ag conf 73
COc1cc(CNC2CCCC2)cc(Cl)c1OCc1ccc(F)cc1	m5-HT2A agonist 18 | MOR ag counter 0.8 | m5-HT2A ag conf inactive
Cc1cc(NN)nc(NS(=O)(=O)c2ccc(Cl)cc2)n1	m5-HT2A agonist 16 | MOR ag counter inactive | m5-HT2A ag conf inactive
O=C(NCCNCCO)C1(C(F)(F)F)C/C(=C\Cc2ccccc2)CCCO1 (stereo not given)	none
